Test results taken from PubChem BioAssay (NCI).
Where “and” joins values, the source holds several entries; their conditions need not be identical. Equal entries are not always repeated. This is part of a sample that, as a whole, favours compounds with a hit. Of some 79,000 tested, about 15% had one in any assay. Rule as the data show it: active = growth inhibition above about 70%; inactive = the rest.

Key:
[1] = NCI Yeast Anticancer Drug Screen. Data for the rad50 strain (AID 155);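 also: 0% = growth of vehicle-only cultures of the same strain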; settings: S. cerevisiae rad50 strain growth inhibition; at 50.0 µM; hits give high values
Method in brief: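 A DNA repair-deficient yeast mutant serves as the test organism; compound-induced growth inhibition is calculated against vehicle-treated cells.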

[2] = NCI Yeast Anticancer Drug Screen. Data for the mec2-1 strain (AID 157); settings: S. cerevisiae mec2-1 strain, at 50.0 µM, hits give high values
Method in brief: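 Growth inhibition is read against vehicle-treated controls after compound exposure of the mec2-1 yeast strain, which is defective in DNA damage repair or cell cycle control.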

[3] = NCI Yeast Anticancer Drug Screen. Data for the sgs1 mgt1 strain (AID 161);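 also: 0% = growth of cultures given vehicle only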; settings: S. cerevisiae sgs1 mgt1 strain, at 50.0 µM, hits give high values
Method in brief: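 Growth of a repair-deficient yeast mutant was monitored after compound treatment and expressed as inhibition relative to vehicle-treated cultures.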

[4] = NCI Yeast Anticancer Drug Screen. Data for the cln2 rad14 strain (AID 165);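 also: 0% = growth equal to vehicle treated cultures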; settings: S. cerevisiae cln2 rad14 strain, at 50.0 µM, hits give high values
Method in brief: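 Growth inhibition, relative to vehicle-treated controls, is the read-out. The test organism is a yeast strain with defined genetic alterations, cln2 rad14.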

[5] = NCI Yeast Anticancer Drug Screen. Data for the bub3 strain (AID 167); settings: S. cerevisiae bub3 mutant strain, at 50.0 µM, hits give high values
Method in brief: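 Inhibition values come from growth of compound-treated mutant yeast normalised to vehicle-treated controls.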

[6] = NCI Yeast Anticancer Drug Screen. Data for the mlh1 rad18 strain (AID 175); settings: S. cerevisiae mlh1 rad18 strain growth inhibition; at 50.0 µM; hits give high values
Method in brief: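 Cells of a genetically altered yeast strain, deficient in DNA damage repair, were treated with compound. Their growth was then compared with that of vehicle-treated cultures to give inhibition.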

Measured: growth inhibition

O=c1[nH]c(SCc2ccccc2[N+](=O)[O-])nc2nc[nH]c12
inactive: [1] -3.6% and -22.9% | [2] -20.8% and 6.4% | [3] -11.8% and -0.5% | [4] -12.7% and 23.1% | [5] -10.8% and -30% | [6] -1.9% and -8.05%

Cc1[nH]n(-c2ccc(S(=O)(=O)O)cc2)c(=O)c1N=Nc1ccccc1
inactive: [1] -0.4% and -2.2% | [2] 6.55% and -21.9% | [3] -10% and 2.1% | [4] 0.95% and 8.8% | [5] 10.8% and 4.1% | [6] -0.6% and 15.1%

CC1CC(=O)C2CC1C2(C)C (centres undefined)
inactive: [1] 18% and 27.3% | [2] -9.05% and 0.3% | [3] -2.15% and 11.7% | [4] -0.85% and 12.1% | [5] 6% and 14.1% | [6] -6.1% and 23.9%

C/C(C=O)=C\c1ccc(N(C)C)cc1
inactive: [1] -36.5% and 5% | [2] -21.8% and 2.5% | [3] -20.6% and -13.9% | [4] -44.8% and 13.2% | [5] 16.5% and 8.5% | [6] -4.45% and 13.6%

CCCCCC(Br)C(Br)CC(Br)C(Br)CCCCCCCC(=O)c1ccc2ccccc2c1O (centres undefined)
inactive: [1] 2.8% and 22.1% | [2] -2.05% and 0.5% | [3] 10.4% and 2.9% | [4] 8.05% and -2.25% | [5] -18.3% and 5.9% | [6] -3.1% and 7.15%

CC(=O)OCC1OC(Sc2nc(-c3ccc(C)cc3)c(C#N)c(=O)n2C2OC(COC(C)=O)C(OC(C)=O)C(OC(C)=O)C2OC(C)=O)C(OC(C)=O)C(OC(C)=O)C1OC(C)=O (centres undefined)
inactive: [1] 5% and -9.15% | [2] 7.65% and -9.45% | [3] -3.1% and 20.9% | [4] -32% and 10.2% | [5] 7.2% and 20.1% | [6] -7.8% and -34.5%

CC(=O)NC(C(=O)O)=C(C)C
inactive: [1] -9.2% and 18% | [2] -7.55% and -6.25% | [3] -1.45% and 13.9% | [4] -16.9% and 16.8% | [5] 7.95% and 2.25% | [6] -5.2% and 27.9%

CCOC(=O)CC1(O)C=CC(=O)C=C1
inactive: [1] 9.25% and 14.2% | [2] 0.5% and -5.6% | [3] 0.55% and -5.1% | [4] 15.1% and 21.2% | [5] 6.65% and 22.9% | [6] -6.2% and 36.4%

O=[N+]([O-])c1ccccc1S(=O)(=O)Oc1ccccc1
inactive: [1] 10.1% and 54.7% | [2] 2.5% and -9.2% | [3] 5.45% and 46.3% | [4] -12.9% and 1% | [5] -8.65% and -14.5% | [6] 5.25% and 32.4%

NCC(O)c1ccc(O)c(O)c1 (centres undefined)
inactive: [1] 38.8% and 19.4% | [2] 39.9% and -5.9% | [3] 30.9% and -7.2% | [4] 19% and -32.3% | [5] 28.5% and 13.4% | [6] 44.6% and 14.8%

NC(C(=O)O)C(CC(=O)O)C(=O)O (centres undefined)
inactive: [1] 1.8% and 9.2% | [2] -2.1% and 11.2% | [3] -1.95% and -2.75% | [4] -57% and -40% | [5] -10.9% and -0.05% | [6] 16.4% and 9.75%

COC(=O)C1OC(O[C@H]2CC[C@]3(C)[C@H]4CC=C5[C@@H]6CC(C)(C)CC[C@]6(C(=O)OC6OCC(O)C(O)C6OC6OC(C)C(OC7OCC(O)C(OC8OCC(O)C(O)C8O)C7O)C(OC7OCC(O)C(O)C7O)C6O)CC[C@@]5(C)[C@]4(C)CC[C@H]3C2(C)C)C(O)C(OC2OCC(O)C(O)C2O)C1O (some centres undefined)
inactive: [1] 18.1% and 22.6% | [2] 7.8% and 16.5% | [3] 18.6% and 23.1% | [4] 18.1% and 18.7% | [5] 30.2% and 22.7% | [6] 26.2% and 38%

Cc1ccc(CCO)cc1
inactive: [1] 2.3% and 2.65% | [2] 0.95% and 2.6% | [3] 6.95% and -28.1% | [4] 0.5% and -47.2% | [5] -4.9% and -6.4% | [6] -2.75% and 0.35%

CC1(O)C(=O)OC(CO)C1O (centres undefined)
inactive: [1] 1.4% and 7.1% | [2] 1.6% and 7.15% | [3] -3.45% and -1% | [4] -15.8% and -6.6% | [5] -5.65% and 2.4% | [6] 5.1% and 3.25%
